Cycloheximide cs: affects cycloheximide protein synthesis inhibition readout, counter-screen | 12% of 300,000 active | cell reporter, cycloheximide protein synthesis inhibition counterscreen | max response, %; in the data active = max response mostly above about 13%, no sharp cut-off; inactive = mostly below about 14%; also: read at 38.3 µM for the half of the compounds with a filed dose
SARS PLpro yeast: inhibitors of SARS-CoV papain-like protease in yeast; 0.19% of 330,000 active; AID 485353; S. cerevisiae expressing SARS-CoV PLpro, growth rescue; Potency, µM (highest dose often 32.9 µM), most hits filed as activators; also: nearly all actives have a fitted effect of over 55% in size
LmPK inhibitor: inhibitors of Leishmania mexicana pyruvate kinase | purified LmPK, Kinase-Glo ATP luminescence, 1 h | 0.37% of 290,000 active | Potency, µM (top dose mostly 57.5 µM), actives largely listed as inhibitors | Q27686; active = well fitted curve in the direction sought with a large enough effect; inconclusive = small, poorly fitted or top-dose-only effect, or another doubt; inactive = no such curve, though single readings can be large; an effect the other way counts as inactive or inconclusive
Target sequence (Q27686 whole entry, looked up): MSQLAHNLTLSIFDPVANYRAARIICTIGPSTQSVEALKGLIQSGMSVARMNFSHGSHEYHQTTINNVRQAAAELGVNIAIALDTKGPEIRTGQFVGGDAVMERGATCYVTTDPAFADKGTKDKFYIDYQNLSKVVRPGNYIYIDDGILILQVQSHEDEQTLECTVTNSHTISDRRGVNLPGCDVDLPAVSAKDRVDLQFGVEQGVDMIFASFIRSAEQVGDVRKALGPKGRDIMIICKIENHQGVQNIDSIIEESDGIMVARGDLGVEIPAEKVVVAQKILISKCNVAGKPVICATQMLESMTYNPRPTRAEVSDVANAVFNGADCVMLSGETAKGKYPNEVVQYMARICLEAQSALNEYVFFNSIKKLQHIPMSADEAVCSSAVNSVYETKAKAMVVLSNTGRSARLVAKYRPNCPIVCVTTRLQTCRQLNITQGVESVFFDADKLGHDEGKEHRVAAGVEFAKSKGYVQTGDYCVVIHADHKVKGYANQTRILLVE
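In 50 mM imidazole pH 7.2 with 7 mM MgCl2, LmPK (0.1 nM) turned over PEP (0.5 mM) and ADP (0.1 mM) for 1 h at room temperature. Luciferase read-out of ATP.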
Shiga toxin inh: blocks Shiga toxin action in Vero cells. Vero cells, Shiga toxin protein synthesis inhibition reporter. inhibition, % at 38.7 µM. 9.2% of 290,000 active. AID 2315; in the data active = inhibition mostly above about 28%, no sharp cut-off; inactive = mostly below about 43%
NS1 function inh: blocks influenza NS1 protein function. Potency, µM (doses to about 46.1 µM). 0.4% of 270,000 active. AID 2326; also: actives are rising curves; nearly all actives have a fitted effect of over 50% in size
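A cell-based growth assay was used: compounds that relieve NS1-induced slow growth of budding yeast raise OD600. Assay medium was yeast nitrogen base with ammonium sulphate and -URA supplement, pH 6.0, with 2% galactose.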
Tb PYK inh: blocks Trypanosoma brucei pyruvate kinase. 0.12% of 410,000 active. AID 624173. Q57TT1. Potency, µM (doses to about 76.8 µM), actives largely listed as inhibitors. TbPYK enzyme, Kinase-Glo Plus ATP luminescence, 45 min; active = well fitted curve in the direction sought with a large enough effect; inconclusive = small, poorly fitted or top-dose-only effect, or another doubt; inactive = no such curve, though single readings can be large; an effect the other way counts as inactive or inconclusive; also: nearly all actives have a fitted effect of over 50% in size
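T. brucei PYK with substrate was exposed to pin-transferred compounds across a concentration series, then started with 130 uM ADP (final). After 45 min at room temperature, Kinase-Glo Plus luminescence was read, normalized and curve-fitted.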
Hits are given with their value; [ ] = another dose, or the depositor's remark. This is one part of a sample in which hits are shown more often than they occur. Unless noted, calls follow the shape of the full dose curve.

Results for O=S(=O)(NCCc1cn2ccccc2n1)c1cccs1 ?
Cycloheximide cs: 20; SARS PLpro yeast: inactive; LmPK inhibitor: inactive; Shiga toxin inh: inactive; NS1 function inh: inactive; Tb PYK inh: inactive

How did Cc1c(C(=O)OCCOc2ccccc2)[nH]c2c1C(=O)CC(c1ccccc1)C2 (centres undefined) do in these assays?
Tb PYK inh: inactive

What do the screens show for `Nc1nccc(N2CCCCC2)n1`?
Tb PYK inh: inactive

What do the screens show for `COC(=O)c1ccc(NC(=S)NC2CC3CCC2C3)cc1` (centres undefined)?
Cycloheximide cs: 41; SARS PLpro yeast: inactive; LmPK inhibitor: inactive; Shiga toxin inh: 104; NS1 function inh: inactive; Tb PYK inh: inactive

Results for CC(C)CCNC(=O)C(=O)NCC1OCCCN1S(=O)(=O)c1cccs1 (centres undefined) ?
Cycloheximide cs: inactive; SARS PLpro yeast: inactive; LmPK inhibitor: inactive; Shiga toxin inh: inactive; NS1 function inh: inactive; Tb PYK inh: inactive

What do the screens show for `CCOc1ccc(-c2ccc(SCC(=O)N3CCN(c4ccccc4)CC3)nn2)cc1`?
Cycloheximide cs: inactive; SARS PLpro yeast: inactive; LmPK inhibitor: inactive; Shiga toxin inh: inactive; NS1 function inh: inactive

Results for S=C=Nc1ccc(N=C=S)cc1 ?
Tb PYK inh: inactive

Results for CCCCn1c(N)c(N(CC(C)C)C(=O)c2cc(C)oc2C)c(=O)[nH]c1=O ?
Cycloheximide cs: inactive; SARS PLpro yeast: inactive; LmPK inhibitor: inactive; Shiga toxin inh: inactive; NS1 function inh: inactive; Tb PYK inh: inactive

How did CCc1ccccc1NC(=O)c1ccc2c(c1)N(Cc1cc(C)ccc1C)C(=O)c1ccccc1S2(=O)=O do in these assays?
Tb PYK inh: inactive

What do the screens show for `Cc1nc(NC(=O)CCc2ccccc2)ccc1Br`?
Cycloheximide cs: 32; SARS PLpro yeast: inactive; LmPK inhibitor: inactive; Shiga toxin inh: 137; NS1 function inh: inactive; Tb PYK inh: inactive

How did Cc1ccc(NC(=O)c2ccc3c(c2)OCCO3)cc1S(=O)(=O)Nc1cccc(Cl)c1 do in these assays?
Cycloheximide cs: 45.4; SARS PLpro yeast: inactive; LmPK inhibitor: inactive; Shiga toxin inh: 87.8; NS1 function inh: inconclusive; Tb PYK inh: inactive

What do the screens show for `COc1cc(OC)cc(-c2c(-c3ccc(F)cc3)c3cc(-c4cnc(OC)nc4)ccc3n2C)c1`?
SARS PLpro yeast: inactive; Tb PYK inh: inactive

Results for O=C(Cn1cc(S(=O)(=O)Cc2ccc([N+](=O)[O-])cc2)c2ccccc21)N1CCOCC1 ?
Cycloheximide cs: inactive; SARS PLpro yeast: inactive; LmPK inhibitor: inactive; Shiga toxin inh: inactive; NS1 function inh: inactive; Tb PYK inh: inconclusive

How did COc1nccnc1NS(=O)(=O)c1ccc(N)cc1 do in these assays?
Cycloheximide cs: inactive; SARS PLpro yeast: inactive; LmPK inhibitor: inactive; Shiga toxin inh: inactive; NS1 function inh: inactive; Tb PYK inh: inactive

How did CCOC(=O)CNC(=O)N1CCCC(CNS(=O)(=O)Cc2ccccc2)C1 (centres undefined) do in these assays?
Cycloheximide cs: inactive; SARS PLpro yeast: inactive; LmPK inhibitor: inactive; Shiga toxin inh: inactive; NS1 function inh: inactive; Tb PYK inh: inactive

How did COCCCNC(=O)Cn1nnc(-c2ccc(NC(=O)c3ccccc3F)cc2)n1 do in these assays?
Cycloheximide cs: 26.0; SARS PLpro yeast: inactive; LmPK inhibitor: inactive; Shiga toxin inh: 47.9; NS1 function inh: inactive; Tb PYK inh: inactive

Results for CC(=O)c1ccc(NC(=O)NCc2ccc(F)cc2)cc1 ?
Cycloheximide cs: 14.0; SARS PLpro yeast: inactive; LmPK inhibitor: inactive; Shiga toxin inh: inactive; NS1 function inh: inactive; Tb PYK inh: inactive

What do the screens show for `COc1ccc(/C=C2\SC(=S)N(CC3CCCO3)C2=O)cc1` (centres undefined)?
Cycloheximide cs: 20; SARS PLpro yeast: inactive; LmPK inhibitor: inactive; Shiga toxin inh: inactive; NS1 function inh: inactive; Tb PYK inh: inactive

What do the screens show for `COc1ccc(N(CC(=O)Nc2cccc3ccccc23)S(C)(=O)=O)cc1`?
Cycloheximide cs: 12; SARS PLpro yeast: inactive; LmPK inhibitor: inactive; Shiga toxin inh: inactive; NS1 function inh: inactive; Tb PYK inh: inactive

Results for Cc1ccc(C)c(N2CCN(CCCNC(=O)c3cnn(-c4ccc(F)cc4)c3C3CCN(C(=O)OC(C)(C)C)CC3)CC2)c1 ?
Tb PYK inh: inactive

How did O=C(NCC1CCCO1)c1ccc2c(c1)C(=O)N(c1cccc([N+](=O)[O-])c1)C2=O (centres undefined) do in these assays?
Cycloheximide cs: inactive; SARS PLpro yeast: inactive; LmPK inhibitor: inactive; Shiga toxin inh: inactive; NS1 function inh: inactive; Tb PYK inh: inactive

How did COc1ccc(-c2csc(-n3cccn3)n2)cc1 do in these assays?
Cycloheximide cs: 62.4; SARS PLpro yeast: inactive; LmPK inhibitor: inactive; Shiga toxin inh: 66.3; NS1 function inh: inactive; Tb PYK inh: inactive

How did CCc1ccc(CCC(=O)Nc2nccs2)o1 do in these assays?
Cycloheximide cs: 34; SARS PLpro yeast: inactive; LmPK inhibitor: inactive; Shiga toxin inh: 60; NS1 function inh: inactive; Tb PYK inh: inactive

Results for CCOC(=O)COn1c(=O)c(-c2cccs2)[n+]([O-])c2ccccc21 ?
Cycloheximide cs: 33; SARS PLpro yeast: inactive; LmPK inhibitor: inactive; Shiga toxin inh: inactive; NS1 function inh: inactive; Tb PYK inh: inactive

What do the screens show for `COc1cc2c(cc1OC)C(c1ccc(-c3ccc(Cl)c(Cl)c3)o1)=NCC2`?
Cycloheximide cs: inactive; SARS PLpro yeast: inactive; LmPK inhibitor: 13µM; Shiga toxin inh: inactive; NS1 function inh: inactive; Tb PYK inh: inactive

Results for C[C@H](CCCC(C)(C)O)[C@H]1CC[C@H]2[C@@H]3CC=C4C[C@@H](O)CC[C@]4(C)[C@H]3CC[C@]12C ?
Tb PYK inh: inactive

How did CCOC(=O)N1CCN(C(=O)c2cc(COc3c(F)cccc3F)on2)CC1 do in these assays?
Cycloheximide cs: 74; SARS PLpro yeast: inactive; LmPK inhibitor: inactive; Shiga toxin inh: 129; NS1 function inh: inactive; Tb PYK inh: inactive

What do the screens show for `Cc1ccn(-c2ccc([N+](=O)[O-])cc2)n1`?
Cycloheximide cs: 12; SARS PLpro yeast: inactive; LmPK inhibitor: inactive; Shiga toxin inh: 42; NS1 function inh: inactive; Tb PYK inh: inactive

Results for Cc1[nH]n(C(N)=S)c(=O)c1N=Nc1ccc(S(=O)(=O)N2CCCCCC2)cc1 ?
Cycloheximide cs: inactive; SARS PLpro yeast: inconclusive; LmPK inhibitor: inactive; Shiga toxin inh: inactive; NS1 function inh: inactive; Tb PYK inh: inactive

Results for Clc1cc2c(nn1)Nc1ccccc1S2 ?
Cycloheximide cs: 11; SARS PLpro yeast: inactive; LmPK inhibitor: inactive; Shiga toxin inh: inactive; NS1 function inh: inactive; Tb PYK inh: inactive

Results for COc1ccccc1/C=N/N(C(C)=O)c1nc(-c2ccc(F)cc2)cs1 ?
Cycloheximide cs: 30; SARS PLpro yeast: inactive; LmPK inhibitor: inactive; Shiga toxin inh: inactive; NS1 function inh: inactive; Tb PYK inh: inactive

How did Cc1ccc(-c2noc(CN3CCOCC3)n2)cc1 do in these assays?
Cycloheximide cs: 39; SARS PLpro yeast: inactive; LmPK inhibitor: inactive; Shiga toxin inh: 76; NS1 function inh: inactive; Tb PYK inh: inactive

Screening results (PubChem)
